Potency and activity change, negative = inhibition data for 40 compounds are collected here from PubChem BioAssay (Tox21).

Records with an inconclusive call do not appear. Entries that show only a call come without a potency. The source made the active and inactive calls. Calls follow the shape of the full dose curve. Non-standard residues stand in square brackets, D forms with d. Residues, ends and D or L forms follow the SMILES beside them. *: point of attachment. Sta = CC(C)C[C@H](N)[C@@H](O)CC(=O)O; Isovaleryl = CC(C)CC(=O)*

The test in a line: qHTS assay to identify small molecule antagonists of the sonic hedgehog signaling (Shh) pathway (AID 1259369). Also: nearly all actives have a fitted effect of over 45% in size. The conditions noted are these: NIH/3T3 Gli1-Luc reporter, Shh antagonist, luminescence 24 h; series mostly up to 92.4 µM. The source says:
U.S. Tox21 Program National Center for Advancing Translational Sciences [NCATS] NIH Chemical Genomics Center [NCGC] U.S. Environmental Protection Agency [EPA] National Institutes of Environmental Health Sciences [NIEHS] National Toxicology Program [NTP] U.S. Food and Drug Administration [FDA] Tox21 Assay Overview: The sonic hedgehog (Shh) pathway is essential for normal embryonic development. Dysregulation of the Shh pathway can cause severe developmental defects in organs. Therefore chemicals that interfere with the pathway are potential developmental toxicants. A cell line designated 3T3Gli1-Luc (DMB/OARSA/CFSAN/FDA, Laurel, MD), a NIH/3T3 derived clone containing stably integrated Gli1-Luc reporter is used to detect chemical interference of the Shh pathway, by changes in the expression of the firefly Luc gene under the control of the Gli1 transcriptional response element. This cell line was used to screen Tox21 libraries for identifying and prioritizing the potential developmental toxicants that interfere Shh pathway. Conditioned medium-stimulated mode was used to screen for chemicals inhibiting Shh signaling.
Tox21 Assay Protocol Summary: 3T3 Gli1-Luc cells were dispensed at 2,000 per well in 5uL of culture medium into white solid bottom 1536-well plates (Greiner Bio-One, Monroe, NC) using a Multidrop Combi (Thermo Scientific, Waltham, MA) dispenser. The assay plates were incubated at 37 C and 5% CO2 for 4hr, and then 23nL of compounds dissolved in DMSO and positive control were transferred using a Pintool station (Wako, San Diego, CA). The compound transfer was followed by the addition of 1ul conditioned medium or assay buffer using two separate tips of Flying Reagent Dispenser (FRD, Aurora Discovery, San Diego, CA). The assay plates were incubated at 37C and 5% CO2 for 24hr. For luciferase read, 4uL of Amplite Luciferase reporter gene assay reagent (AAT Bioquest, Inc. Sunnyvale, CA) was added to each well of the assay plates using FRD and incubated at room temperature for 30min. The luminescence signal was measured using a ViewLux plate reader (Perkin Elmer, Shelton, CT).
As for `CC(=O)/C=C/C=C1/C2CCC(C2)C1(C)C` (stereo not given), the Potency entry is “inactive”.
On the same count and under the same terms, with `CCN(CC)CC` the entry was “inactive”; with `COC(=O)/C=C(\C)CCC=C(C)C`, “inactive”; with `CCCCCCCCCCCCCC(=O)OCC`, “inactive”.
Still for that read-out and setting: with `CCC(C)(C)C` the entry was “inactive”; with `C=C(C)C(=O)OCCCC`, “inactive”.
Same read-out and setting: with `CCCCCCCCS(=O)(=O)O` the entry was “inactive”; with `Cc1ccc(N)nc1`, “inactive”; with `Cc1ccc2ccccc2n1`, “inactive”.
Consider `CC(O)C(CO)C(C)O` (stereo not given), for which the Potency entry is “inactive”.
On the same count and under the same terms, with `C[C@]12C=CC(=O)C=C1[C@@H](F)C[C@@H]1[C@@H]2[C@@H](O)C[C@@]2(C)[C@H]1CC[C@]2(O)C(=O)CO` the entry was “inactive”.
Still for that read-out and setting: next, `C[n+]1ccccc1/C=N/O`: “inactive”.
On the same count and under the same terms, next, `Cc1cc(O)c(Cl)cc1C`: “inactive”; `CCCCC(CC)COC(=O)CC#N` (stereo not given): “inactive”.
Take `Cc1ccc2cccnc2c1`: the Potency result was “inactive”.
Same read-out and setting: with `CCCC[O][Al]([O]CCCC)[O]CCCC` the entry was “inactive”; with `Clc1ccc2c(c1)Nc1ccccc1S2`, “inactive”; with `O=C(O)Cc1c(Cl)ccc(Cl)c1Cl`, “inactive”.
The same measure, in the same setting: with `CC(C)=CCC/C(C)=C\C#N` the entry was “inactive”.
Consider `N=C(N)S(=O)O`, for which the Potency result was “inactive”.
Still for that read-out and setting: next, `CN(C)CCc1c[nH]c2ccc(C[C@H]3COC(=O)N3)cc12`: “inactive”; `O=Cc1ccccc1S(=O)(=O)O`: “inactive”.
On the same count and under the same terms, with `O=C1c2ccccc2C(=O)N1CO` the entry was “inactive”; with `COC(=O)c1ccc(C(=O)O)cc1`, “inactive”.
The same measure, in the same setting: with `CC(=O)SC[C@@H](C)C(=O)N1CCC[C@H]1C(=O)N[C@@H](Cc1ccccc1)C(=O)O` the entry was “inactive”; with `Cc1ccc(OC(=O)CC(C)C)cc1`, “inactive”; with `COC(=O)c1cc(Cl)c(NC(C)=O)cc1OC`, “inactive”.
As for `CC(C)CC(=O)N[C@H](C(=O)N[C@H](C(=O)N[C@@H](CC(C)C)[C@@H](O)CC(=O)N[C@@H](C)C(=O)N[C@@H](CC(C)C)[C@@H](O)CC(=O)O)C(C)C)C(C)C` (Isovaleryl-VV[Sta]A[Sta]-OH), the Potency result is “inactive”.
Still for that read-out and setting: with `CNC(=O)c1c(I)c(NC(C)=O)c(I)c(C(=O)O)c1I` the entry was “inactive”.
Turning to `CCCCCCCCCCCCCCCCN(C)C`, the activity change, negative = inhibition was -28.7% [at 8.39 µM] (inactive).
`c1cc2ccc3ccc4ccc5cccc6c(c1)c2c3c4c56`: the activity change, negative = inhibition is 17.2% [at 3.27 µM] (inactive).
Consider `C[C@H]1COc2c(C3(N)CC3)c(F)cc3c(=O)c(C(=O)O)cn1c23`, for which the Potency result was “inactive”.
The same measure, in the same setting: next, `CCCCN(CCCC)CCCCCCN(CCCC)CCCC`: “inactive”.
Same read-out and setting: with `COCc1nnc(-c2ccc[n+]([O-])c2)n1-c1c(Cl)c(Cl)cc2[nH]c(=O)c(=O)[nH]c12` the entry was “inactive”; with `CCOC(=O)c1ccc(N(C)C)cc1`, “inactive”; with `COC(=O)c1ccccc1Cl`, “inactive”.
Still for that read-out and setting: next, `CCc1ccc(CC)cc1`: “inactive”.
`Cc1ccccc1OCC(=O)O`: the Potency result was “inactive”.
On the same count and under the same terms, next, `C=CCCCCCCCCOC(C)=O`: “inactive”; `CCO/C=C1\N=C(c2ccccc2)OC1=O`: “inactive”.
